# Compound activity as filed in PubChem.
# GSTO1 inh: GSTO1 inhibition, counter-screen for RBBP9 inhibitors | P78417 | recombinant GSTO1, activity-based probe fluorescence polarization | inhibition, % at 5.96 µM | 1.1% of 300,000 active;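 active means inhibition above the campaign mean inhibition plus 3 SD, cut at about 35% in these data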;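 further: 0% = GSTO1-1 with DMSO and 100% = wells lacking GSTO1-1 enzyme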
# Target sequence (P78417 whole entry, looked up): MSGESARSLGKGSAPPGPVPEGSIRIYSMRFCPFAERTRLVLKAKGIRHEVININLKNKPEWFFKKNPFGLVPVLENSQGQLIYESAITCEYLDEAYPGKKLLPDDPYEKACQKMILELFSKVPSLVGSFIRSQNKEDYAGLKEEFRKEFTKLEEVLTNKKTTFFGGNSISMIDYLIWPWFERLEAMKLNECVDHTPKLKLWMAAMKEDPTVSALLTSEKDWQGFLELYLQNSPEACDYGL
# LYPLA2 inh: LYPLA2 (human) inhibition in PME1 counter-screen; O95372; recombinant LYPLA2, FP-Rh probe fluorescence polarization; inhibition, % at 5.9 µM; 0.38% of 320,000 active; AID 2177;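 active means inhibition above the screen-wide mean plus 3 SD, limit set per campaign, cut at about 26% in these data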;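 further: 0% = LYPLA2 with DMSO and 100% = wells lacking LYPLA2 enzyme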
# LYPLA1 inh: blocks human lysophospholipase 1, a PME1 counter-screen; O75608; recombinant LYPLA1, FP-Rh probe fluorescence polarization; inhibition, % at 5.9 µM; 0.16% of 320,000 active; AID 2174;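 active means inhibition above the mean of all tested compounds plus 3 SD, set per campaign, cut at about 14% in these data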;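 further: inhibitors block serine hydrolase probe labeling of LYPLA1 so polarization falls; 0% = enzyme with DMSO and 100% = wells lacking LYPLA1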
# Target sequence (O75608 whole entry, looked up): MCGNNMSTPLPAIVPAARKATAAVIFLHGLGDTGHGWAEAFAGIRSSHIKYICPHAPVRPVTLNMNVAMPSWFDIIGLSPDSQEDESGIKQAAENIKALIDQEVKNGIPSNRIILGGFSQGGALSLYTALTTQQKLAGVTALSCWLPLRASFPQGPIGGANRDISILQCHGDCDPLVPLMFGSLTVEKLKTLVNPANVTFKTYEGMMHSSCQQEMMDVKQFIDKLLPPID
# ZTA DNA inh: ZTA (EBV) inhibition in EBNA-1 counter-screen. P03206. inhibition, % at 11 µM. ZTA-DNA binding, fluorescence polarization. 0.15% of 320,000 active; in the data active means inhibition above about 33%
# EBNA-1 inhibitor: blocks EBNA-1 binding to DNA; EBNA-1 DNA binding, fluorescence polarization; inhibition, % at 14.8 µM; 0.34% of 300,000 active; in the data active means inhibition above about 28%
# PAD4 FP inh: PAD4 (human) enzyme inhibition; inhibition, % at 6.36 µM; recombinant PAD4, RCA probe fluorescence polarization; Q9UM07; AID 485272; 0.41% of 330,000 active;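 active means percent inhibition above a cutoff equal to the mean of all tested compounds plus 3 SD, cut at about 15% in these data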;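 further: 0% = PAD4 with RCA probe and DMSO and 100% = probe without PAD4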
# PAD4 FP conf: confirmation of human PAD4 inhibitors; shares compounds with PAD4 FP inh; recombinant PAD4, RCA probe fluorescence polarization; inhibition, % at 6.36 µM; 28% of 1,200 active;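 active means mean inhibition across replicates above the hit cutoff set by the earlier primary screen, cut at about 15% in these data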;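 further: inhibitors block active-site labeling by the probe so polarization falls; 0% = PAD4 with probe and DMSO and 100% = probe without PAD4 enzyme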
# * hit, by the source's call; nt = no result given; + = active, no number. Shown are actives, neighbours in structure and some others; about 1.7% of the full set was active somewhere.
SMILES,GSTO1 inh,LYPLA2 inh,LYPLA1 inh,ZTA DNA inh,EBNA-1 inhibitor,PAD4 FP inh,PAD4 FP conf
O=C1/C(=C/C=C/c2ccco2)SC(=S)N1NS(=O)(=O)c1ccccc1,-3,-11,-10,70*,44*,65*,3
COc1ccc(NC(=O)Cn2c(=O)oc3ccccc32)cc1,9,-4,-1,-9,-3,0,nt
Cn1c(/C=C/c2ccc(Cl)cc2)c([N+](=O)[O-])c(=O)n(C)c1=O,2,4,-3,10,7,5,nt
CC1CCCC(C)N1C(=O)COC(=O)Cc1c[nH]c2ccccc12 (stereo not drawn),-2,-10,-10,4,-8,0,nt
Nc1ccc(N(CCO)CCO)cc1,65*,-3,-1,+,193*,59*,-3
Cc1ccccc1-n1sc2cc(F)ccc2c1=O,9,15,2,-25,10,21*,28*
CC1(OC(=O)C2CCCC2)C(=O)C=C2C=C(C3CC3)OC=C2C1=O (stereo not drawn),22,6,0,7,14,-1,nt
Cc1cc(=O)oc2c(CN3CCC(C)CC3)c(O)c(Cl)cc12,19,11,10,-2,-2,33*,21*
O=C(COC(=O)c1ccc(CO)cc1)c1ccc(S(=O)(=O)N2CCCCC2)cc1,nt,14,-1,-18,nt,0,nt
CCOC(=O)c1c(-c2ccccc2)csc1NC(=O)CSc1ccccc1,-2,0,-3,12,-3,-7,nt
O=C(O)CCSc1nnc(SCC(=O)NC2CCS(=O)(=O)C2)s1 (stereo not drawn),nt,nt,nt,nt,nt,-4,nt
COCCNC(=O)C(c1ccncc1)N(C(=O)Cn1nnc2ccccc21)c1ccc(OC)cc1 (stereo not drawn),15,5,6,-14,3,16*,19*
C#CCOC(=O)Nc1ccc(OCC(F)(F)F)nc1,6,9,-1,-19,2,0,nt
COc1ccc(/C=N/NC(=O)c2ccc3nc[nH]c3c2)c(OC)c1,0,5,1,-6,7,-1,nt
Cc1ccnc(OC(C(=O)O)C(OCCc2ccccc2)(c2ccccc2)c2ccccc2)n1 (stereo not drawn),8,0,4,0,5,-4,nt
CC1CCCC(NC(=O)COC(=O)c2ccc([N+](=O)[O-])s2)C1C (stereo not drawn),nt,nt,nt,nt,nt,15*,7
Clc1ccc(C[n+]2csc3ccccc32)cc1,-4,0,-3,-5,-10,19*,34*
CCN(C(=O)COC(=O)c1cc(-c2cccc3ccccc23)nc2ccccc12)C1CCS(=O)(=O)C1 (stereo not drawn),8,4,5,13,1,24*,12
CS/C(=N\S(=O)(=O)c1cccs1)NC(=O)CSc1nc2ccccc2s1,-26,-3,-1,-7,3,18*,7
C#CCOCCOCCOCCNc1nc(N2CCN(C(=O)[C@H](CCCCN)n3cc([C@@H](N)C(C)CC)nn3)CC2)nc(N2CCN(C(=O)[C@H](Cc3cc4ccccc4[nH]3)n3cc([C@@H](N)CC(C)C)nn3)CC2)n1 (stereo partly drawn),-3,-3,-3,-8,0,16*,4
CCCc1c(O)nc(SCCN(CCC)CCC)[nH]c1=O,2,5,0,10,2,48*,4
Cc1ccc(C(=O)NCc2ccc(F)cc2)cc1NC1=NC2CS(=O)(=O)CC2S1 (stereo not drawn),2,2,2,9,3,0,nt
Nc1ccc(N2CCN(CCCCN3C(=O)C4CCCN4C3=O)CC2)cc1 (stereo not drawn),10,29*,7,-7,-1,65*,8
CCC(=O)N(Cc1cc(=O)[nH]c2ccccc12)c1ccc(C)cc1,-17,-1,-3,3,-6,15*,0
O=C(CN1c2cccc3cccc(c23)S1(=O)=O)Nc1ccc(S(=O)(=O)N2CCOCC2)cc1,-1,5,-5,4,1,17*,32*
SMILES,GSTO1 inh,LYPLA2 inh,LYPLA1 inh,ZTA DNA inh,EBNA-1 inhibitor,PAD4 FP inh,PAD4 FP conf
CCc1ccc(C(=O)N2CCN(c3ccc(NC(=O)c4cccnc4)cc3)CC2)cc1,-1,20,2,-3,-13,-6,nt
O=C(Nc1cc(F)c(Br)cc1F)c1ccc(Cl)cc1,1,6,2,8,-9,-3,nt
CCC(=O)Nc1ccccc1C(=O)C(=O)Nc1ccccc1,5,4,-1,-12,-2,20*,0
COc1cc(C(c2c(C(=O)O)[nH]c3ccccc23)c2c(C(=O)O)[nH]c3ccccc23)ccc1OCc1ccccc1,0,0,-1,21,15,-3,nt
Fc1ccccc1C1CC(c2ccco2)=Nc2ccccc2S1 (stereo not drawn),-1,7,-2,2,4,19*,4
COc1ccc(/C=N/NC(=O)CCSc2nc3ccccc3s2)cc1OC,-6,-5,-4,10,7,-5,nt
CC1CCCN(C(=O)c2ccc(NC(=O)CC3SC(N4CCCC4)=NC3=O)cc2)C1 (stereo not drawn),0,8,5,1,6,2,nt
Cc1cc(C)c2c(c1)-c1c(ssc1=S)C(C)(C)N2C(=O)CSc1nncn1C,-7,0,3,-11,-12,34*,32*
C#CC(C)OC(=O)Nc1cnccc1C(F)(F)F (stereo not drawn),3,10,3,-12,1,3,nt
Cc1nc(-c2ccc(S(=O)(=O)N3CCN(C4c5ccccc5-c5ccccc54)CC3)s2)cs1,-26,-8,-4,15,-2,2,nt
CCOC(=O)c1cc(C)sc1NC(=O)CSC1=NCCS1,1,6,3,6,8,15*,19*
COC(=O)Cn1c(=O)c2c(nc3n2CCCN3CCc2ccc(OC)c(OC)c2)n(C)c1=O,5,10,0,8,8,-3,nt
Cn1c(SCC(=O)Nc2ccc(Br)cn2)nnc1C1CC1,4,0,0,11,1,156*,23*
O=c1cc(-c2ccc(Cl)c(Cl)c2)[nH][nH]1,19,2,-5,8,-6,51*,-5
O=C1/C(=C/c2cccnc2)CC/C1=C\c1cccnc1,-11,-1,-1,-6,-6,-2,nt
CC(C)c1ccc(N2C(=O)CSC23C(=O)N2CCCc4cccc3c42)cc1 (stereo not drawn),5,2,1,6,-4,15*,20*
CCCN(C(=O)c1cccs1)c1c(N)n(Cc2ccccc2)c(=O)[nH]c1=O,nt,-3,0,-5,nt,2,nt
